# A selection: hits, their analogues and other compounds. The true share with any hit is near 0.94%.
# SSB-PriA inh = inhibitors of Klebsiella pneumoniae PriA binding to SSB C-terminal tail. AlphaScreen SSBct-PriA binding, biotinylated peptide. inhibition, % at 33 µM. 430,000 tested, 0.6% active; in the data active = inhibition mostly above about 37%, no sharp cut-off; inactive = mostly below about 20%;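 note: plate controls were negative control peptide for no effect and reference peptide for full effect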
# Mtb hypoxia rep = reduces hypoxia-regulated biosensor signal in M. tuberculosis. fluorescence inhibition, % (concentration not given with the values). M. tuberculosis hypoxia-regulated fluorescent reporter, fluorescence. 300,000 tested, 0.1% active. AID 1159583; in the data active = fluorescence inhibition mostly above about 23%, no sharp cut-off; inactive = mostly below about 17%
# Vc quorum ag = inducers of Vibrio cholerae quorum light production without autoinducers; activation, % at 18.7 µM; 350,000 tested, 0.16% active; V. cholerae BH1578 lux reporter, luminescence, 6 h; in the data active = activation mostly above about 9.7%, no sharp cut-off
# MazF activator = increases E. coli MazEF RNase cleavage of RNA; activation, % at 20 µM; FAM/BHQ RNA-DNA oligo cleavage fluorescence, 5 h; P0AE70; 350,000 tested, 0.32% active; in the data active = activation above about 50%
# Target sequence (P0AE70 whole entry, looked up): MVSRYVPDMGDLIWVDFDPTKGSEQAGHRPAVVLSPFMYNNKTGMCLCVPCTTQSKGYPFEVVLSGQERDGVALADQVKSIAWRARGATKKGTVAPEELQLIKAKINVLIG
# Starred values were filed as active, the others as inactive; i = inactive; / = not tested or not shown; + = active, no number; ! = repeats disagree.
SMILES,SSB-PriA inh,Mtb hypoxia rep,Vc quorum ag,MazF activator
COc1ccc(-c2sc(Nc3ccccc3)n[n+]2-c2ccc(F)cc2)cc1Br,-0.8,-2.3,i,1.9
O=C(CSc1n[nH]c(-c2ccccn2)n1)Nc1ccc(Cl)cc1,-24.3,/,-0.5,-0.6
Cc1cc(N2CCCC2)nc(Nc2ccc(NS(=O)(=O)c3ccc(I)cc3)cc2)n1,44.0*,/,/,/
c1ccc(-c2nc(N3CCOCC3)c3ccccc3n2)nc1,61.7*,/,i,3.0
N#Cc1ccc(N2C(=O)[C@@H]3C(C(=O)c4cnccn4)=NN[C@@H]3C2=O)cc1,-2.4,-4.2,i,-66.9
O=C(CCCc1cccs1)NCCc1c[nH]c2ccccc12,46.5*,17.9,-0.2,7.7
Nc1cc(N)cc(-c2nc3ccccc3[nH]2)c1,45.1*,-1.4,-0.5,14.7
Cc1cc(C(=O)NNC(=O)c2ccc(Cl)cc2)c2ccccc2n1,-17.8,5.1,24.6*,2.4
COc1ccc(C)c2sc(N(CCCN(C)C)C(=O)c3cc(C)no3)nc12,1.0,/,/,/
CC(C)c1ccc(NC(=O)C2CCc3sc(NC(=O)c4ccccc4)nc32)cc1 (stereo not drawn),-4.0,/,/,/
COc1cccc(-c2csc(=Nc3ccc(Cl)cc3)n2N2CCOCC2)c1,68.0*,/,/,/
Clc1nc(-c2ccccn2)n[nH]1,163.0*,/,/,/
O=C(Nc1nc2c(C(F)(F)F)cccc2s1)c1nc2ccccc2s1,-23.0,/,/,/
Cc1ccc(NC(=O)c2ccc(NCC3CCCO3)c([N+](=O)[O-])c2)cc1Cl (stereo not drawn),-6.0,/,i,267.3*
CCNc1nc(NCC)n2c(SCC(=O)c3cccc(OC)c3)nnc2n1,-6.0,/,/,/
CCCCn1c(NCc2ccc(N(C)C)cc2)nc2ccccc21,46.1,10.2,-0.2,10.1
COc1ccc(N/C=C2\C(=O)CCc3c2oc2cc(Cl)c(O)c(Cl)c32)cc1,-7.2,10.5,i,120.4*
CCN(CC)c1ccc(C(=C2C=CC(=[N+](CC)CC)C=C2)c2ccc(S(=O)(=O)O)cc2S(=O)(=O)[O-])cc1,81.8*,9.1,i,1.8
CCN(CC)S(=O)(=O)c1ccc(C(=O)NCC(=O)NN)cc1,10.0,/,/,/
CC(Sc1nnc(-c2cccs2)n1Cc1ccccc1)C(=O)NCc1ccc2c(c1)OCO2 (stereo not drawn),4.3,0.3,i,64.1*
CCCN1CCCc2cc(CCNS(=O)(=O)c3ccc(Br)cc3)ccc21,52.0*,/,/,/
COCCN(CC(=O)Oc1ccccc1P(=O)(OC)OC)Cc1ccccc1,-4.1,0.3,-0.4,10.2
CCOc1ccc(C=NNc2ccc(S(=O)(=O)Nc3ccccc3C(=O)O)cc2[N+](=O)[O-])cc1OC,4.2,19.4,/,-30.5
COc1cc(OC)nc(NC(=O)CS(=O)(=O)c2ccccc2)n1,-1.2,18.0,33.3*,2.6
CC1CCN(c2cc(N3CCOCC3)c(F)cc2[N+](=O)[O-])CC1,58.3*,/,i,10.1
SMILES,SSB-PriA inh,Mtb hypoxia rep,Vc quorum ag,MazF activator
COc1ccc(Cl)cc1C(=O)NCC(c1cccs1)N1CCc2ccccc21 (stereo not drawn),-26.0,/,/,/
COc1ccccc1-n1c(=O)[nH]c2c(C(N)=O)nc(C3CCCCC3)nc21,-6.9,7.6,-0.2,8.8
CCCn1c(SCc2nc(-c3ccccc3C)oc2C)nc2ccccc2c1=O,-3.0,/,/,/
Cc1ccc(S(=O)(=O)N2CCOCC2)cc1C(=O)OCC(=O)NC1CC1,-5.5,32.7*,2.1,11.2
O=C(c1ccc(C(F)(F)F)nc1)N1CCSC(c2ccccc2Cl)CC1 (stereo not drawn),-6.0,/,/,/
COc1cc(C(=O)NCc2cccnc2)ncn1,-6.0,/,/,/
Cc1cccc(OCCSc2nncn2C)c1,-15.7,-3.1,i,-1.9
O=C(Nc1ccc(Cl)cc1)Nc1nc(C(=O)O)cs1,87.0*,/,/,/
Cc1ccc2nc(C3CN(Cc4c(F)cccc4Cl)C3)[nH]c2c1,2.0,/,/,/
COc1ccnc(CSC(N)=Nc2ccc(F)cc2)c1,45.7*,/,0.3,0.4
Cc1noc(-c2ccc3nccnc3c2)n1,41.0*,/,/,/
Cc1nnc(NC(=O)COc2cccc3ccc(N4CCN(c5ccccc5)CC4)nc23)s1,-5.0,/,/,/
Cc1ccccc1-n1c(SCC(=O)Nc2ccc3c(c2)OCO3)nnc1-c1ccccn1,42.1*,10.9,-0.4,-0.6
O=C(COc1ccc(Cl)cc1Cl)Nc1ccc(S(=O)(=O)N2CCOCC2)cc1,60.0*,/,/,/
COc1ccc(Cl)c2sc(N(CCN(C)C)C(=O)Cc3ccccc3)nc12,12.0,/,/,/
CCCN1CCCc2cc(CCNS(=O)(=O)c3ccccc3)ccc21,86.3,/,/,/
O=S(=O)(Cc1noc2ccccc12)N1CCCC(Cc2nc(-c3cnccn3)no2)C1 (stereo not drawn),-4.0,/,/,/
Cc1ccc(S(=O)(=O)Nc2ccc3nc(-c4cccn4C)[nH]c3c2)cc1,87.5*,3.7,i,5.7
O=C(NC1CCN(c2cc(C(F)(F)F)ncn2)CC1)C1CC(=O)N(c2ccccc2)C1 (stereo not drawn),8.0,/,/,/
CN1CCN(C(=S)Nc2ccc(OC(F)F)cc2)CC1,7.0,/,/,/
CCCCCn1c(NS(=O)(=O)c2ccccc2)c(S(=O)(=O)c2ccc(C)cc2)c2nc3ccccc3nc21,75.7*,/,/,/
CC(C)S(=O)(=O)Nc1ccc2c(c1)CN(S(=O)(=O)c1ccccc1)CC2,-3.0,/,/,/
Cc1cccc(S(=O)(=O)Nc2cccc(Cl)c2)c1,-24.0,/,/,/
COc1ccccc1N1CCN(C(=O)c2csc3nc(-c4ccc(F)cc4)cn23)CC1,20.0*,/,/,/
Cc1cc2cc(CNC(=O)NC3CCCCC3)ccc2n1C,44.9*!,18.5,-0.4,2.8
SMILES,SSB-PriA inh,Mtb hypoxia rep,Vc quorum ag,MazF activator
N=c1n(CC(=O)c2ccc(Br)cc2)c2ccccc2n1Cc1ccccc1,-4.5,-3.1,-8.3,-17.7
O=c1[nH]c(N/N=C/c2ccc(O)cc2)nc2ccccc12,/,/,-0.3,51.0*
CCCN1CCCc2cc(CCNS(=O)(=O)Cc3cccc(Cl)c3)ccc21,55.0*,/,/,/
O=C(Cc1ccc(Cl)cc1)N1CCCC(c2nnc(-c3cccs3)o2)C1 (stereo not drawn),-10.0,/,/,/
COc1ccc(SCCC(=O)Nc2ccc3sccc3c2)cc1,43.0*,/,/,/
CCCCOCCCn1c(NS(=O)(=O)c2ccc(Cl)cc2)c(S(=O)(=O)c2ccc(C)cc2)c2nc3ccccc3nc21,55.8*,/,/,/
Cc1ccc(S(=O)(=O)N2CCOCC2)cc1C(=O)Nc1nc(-c2ccccn2)cs1,31.0,3.2,-1.9,3.7
CC(=O)Nc1ccc(C2=NN(C(C)=O)[C@H](c3ccc4nccnc4c3)C2)cc1,-4.0,/,/,/
O=C(Nc1ccccc1[N+](=O)[O-])C(=O)N1CCN(c2ccccc2F)CC1,36.0*,/,/,/
CCCc1nnc(NC(=O)c2c(O)c3cccc4c3n(c2=O)CC4)s1,1.2,56.0*,/,2.3
Nc1nn2c(-c3ccccn3)nnc2s1,59.6*,/,/,/
COc1ccccc1NS(=O)(=O)c1ccc(NN=Cc2ccccc2OCC(=O)O)c([N+](=O)[O-])c1,42.5*,0.4,/,/
Oc1ccc(CNc2ccccc2C(F)(F)F)c2cccnc12,44.2,/,/,/
O=C(Nc1nc(-c2ccccn2)cs1)c1cccc(S(=O)(=O)N2CCOCC2)c1,81.3*,/,-4.8,5.0
CCc1cccc(CC)c1NC(=O)COC(=O)/C(C#N)=C/c1ccc(OC)cc1,-7.0,-18.4,-0.4,124.2*
Cc1nnc(N2C(=O)C(O)=C(C(=O)c3ccco3)C2c2ccc(C(C)(C)C)cc2)s1 (stereo not drawn),-4.5,12.8,i,191.9*
O=C(/C=C/c1cn(CC(O)CN2CCCCC2)c2ccccc12)c1ccccc1 (stereo not drawn),22.2,32.6*,-0.8,-15.8

# Source: PubChem (several laboratories)
